A word on the AC50: it is the concentration giving half of the maximal activity seen.

Outcome and AC50 data for 19 compounds are collected here from PubChem BioAssay (EPA / NIEHS).

Calls of active or inactive are those of the source. The calls were made as follows: active = hit-call score of the fitted dose curve at least 0.9, where 1 is the maximum; inactive = score below 0.9.

Assay [1] in a line: BSK_LPS_SRB: Viability Assessment in the BioMAP Diversity Plus: LPS Assay (AID 2283079).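 Also: total protein by sulforhodamine B absorbance as a cytotoxicity measure; measured one day after compound addition; fitted in both directions against DMSO so loss or gain of signal counts.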 The note with it: primary human HUVEC with PBMC. The method in brief:
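Co-culture of human umbilical vein endothelial cells and PBMC, read 24 h after dosing. Total protein by 0.1% SRB staining after 10% TCA fixation, absorbance at 560 nm; bidirectional fit against DMSO.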

Read-out in assay [2]: Interleukin-1 alpha (IL1a), IL1A (gene 3552)
Briefly: BSK_LPS_IL1a: BioMAP Diversity Plus: LPS Assay for Interleukin-1 alpha (IL1a) Biomarker Activity (AID 2283080). The note with it: primary human HUVEC with PBMC; actives raise or lower the signal. The method in brief: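 Human umbilical vein endothelial cells co-cultured with PBMC and stimulated with LPS; IL-1a measured by ELISA 24 h after dosing. Bidirectional fitting against DMSO; cytotoxicity checked by SRB staining in parallel cultures.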

Read-out in assay [3]: Monocyte Chemoattractant Protein-1 (MCP1), CCL2 (gene 6347)
Nature of the assay: BSK_LPS_MCP1: BioMAP Diversity Plus: LPS Assay for Monocyte Chemoattractant Protein-1 (MCP1) Biomarker Activity (AID 2283081).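 As to AC50: secreted MCP-1 protein quantified by ELISA in culture supernatant.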 The note with it: primary human HUVEC with PBMC; actives raise or lower the signal. The method in brief:
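Human umbilical vein endothelial cells co-cultured with PBMC, LPS-stimulated; secreted MCP-1 measured by ELISA 24 h after compound addition. Bidirectional curve fitting against DMSO baseline; SRB total-protein staining in parallel cultures for cytotoxicity.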

Assay [4] in a line: BSK_LPS_PGE2: BioMAP Diversity Plus: LPS Assay for Prostaglandin E2 (PGE2) Biomarker Activity (AID 2283082).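 As to AC50: secreted prostaglandin E2 measured by ELISA in LPS-stimulated co-culture.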 The following applies: primary human HUVEC with PBMC; actives raise or lower the signal. The method in brief:
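HUVEC plus PBMC co-culture stimulated with LPS; secreted PGE2 quantified by ELISA 24 h after chemical dosing. Activity fitted bidirectionally against DMSO as negative control and baseline; parallel SRB total-protein staining served as cytotoxicity check.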

Read-out in assay [5]: Macrophage colony-stimulating factor (MCSF), CSF1 (gene 1435)
Briefly: BSK_LPS_MCSF: BioMAP Diversity Plus: LPS Assay for Macrophage colony-stimulating factor (MCSF) Biomarker Activity (AID 2283083). The following applies: primary human HUVEC with PBMC; actives raise or lower the signal. The method in brief:
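HUVEC–PBMC co-culture, M-CSF measured by ELISA 24 h after chemical dosing. Fitted in both directions relative to DMSO as negative control; overt cytotoxicity assessed by SRB total-protein staining in parallel cultures.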

Read-out in assay [6]: Tissue Factor, F3 (gene 2152)
Briefly: BSK_LPS_TissueFactor: BioMAP Diversity Plus: LPS Assay for Tissue Factor Biomarker Activity (AID 2283084). The note with it: primary human HUVEC with PBMC; actives raise or lower the signal. The method in brief:
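Human umbilical vein endothelial cells co-cultured with PBMC were dosed with compound. Cell-surface CD142 was measured by ELISA 24 h later. Activity was fitted bidirectionally against DMSO, with SRB total-protein staining in parallel cultures for cytotoxicity.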

Read-out in assay [7]: Tumor necrosis factor (Homo sapiens) (UniProt P01375)
Briefly: BSK_LPS_TNFa: BioMAP Diversity Plus: LPS Assay for Tumour Necrosis Factor alpha (TNFa) Biomarker Activity (AID 2283085).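 As to AC50: TNFa protein level quantified by ELISA in the co-culture.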 The note with it: primary human HUVEC with PBMC; actives raise or lower the signal. The method in brief: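 Human umbilical vein endothelial cells co-cultured with PBMC were exposed to test chemical and TNFa measured by ELISA 24 h after dosing. Bidirectional curve fitting was done relative to DMSO as negative control and baseline.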

Read-out in assay [8]: Vascular cell adhesion molecule 1 (VCAM1), VCAM1 (gene 7412)
Nature of the assay: BSK_LPS_VCAM1: BioMAP Diversity Plus: LPS Assay for Vascular cell adhesion molecule 1 (VCAM1) Biomarker Activity (AID 2283086). The note with it: primary human HUVEC with PBMC; actives raise or lower the signal. The method in brief: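 Human umbilical vein endothelial cells co-cultured with peripheral blood mononuclear cells under LPS stimulation were exposed to test chemical for 24 h. VCAM-1 levels were then measured by ELISA, with bidirectional curve fitting relative to DMSO as negative control and baseline.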

Read-out in another assay: CD38, CD38 (gene 952)
Nature of the assay: BSK_SAg_CD38: BioMAP Diversity Plus: SAg Assay for CD38 Biomarker Activity (AID 2283087). The note with it: primary human HUVEC with PBMC; actives raise or lower the signal. The method in brief:
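Fluorescence ELISA of cell-surface CD38 served as the read-out, with either increase or decrease fitted against DMSO controls. Cells were a human umbilical vein endothelium plus PBMC co-culture under SEB/TSST-1 stimulation, measured 24 h after dosing.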

Read-out in the next assay: CD40, CD40 (gene 958)
Briefly: BSK_SAg_CD40: BioMAP Diversity Plus: SAg Assay for CD40 Biomarker Activity (AID 2283088). The note with it: primary human HUVEC with PBMC; actives raise or lower the signal. The method in brief: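 HUVEC plus PBMC co-culture, superantigen-activated, with CD40 read by ELISA 24 h after dosing. Curves fitted in both directions against DMSO. Overt cytotoxicity checked by parallel SRB total-protein staining.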

Sequence of Tumor necrosis factor (Homo sapiens) (P01375 whole entry, looked up): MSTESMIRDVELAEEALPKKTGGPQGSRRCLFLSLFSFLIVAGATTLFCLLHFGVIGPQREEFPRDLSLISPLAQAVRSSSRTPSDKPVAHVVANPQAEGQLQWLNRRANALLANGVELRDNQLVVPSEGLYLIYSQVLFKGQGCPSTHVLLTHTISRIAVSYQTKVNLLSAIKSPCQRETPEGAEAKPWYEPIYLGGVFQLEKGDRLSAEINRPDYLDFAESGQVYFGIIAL

On to `O=c1n(Cl)c(=O)n(Cl)c(=O)n1Cl`, for which the outcome in assay [1], in assay [2], in assay [3], in assay [4], in [5] and in assay [7] was inactive. Besides, the outcome in assay [8] was “inactive”; in the assay with CD38, CD38 (gene 952), “inactive”; with CD40, CD40 (gene 958), “inactive”. In addition, the AC50 in assay [6] is 0.966 µM (active).

`CCCN(CC)CC1COC2(CCC(C(C)(C)C)CC2)O1` (stereo not given): the result in assay [1], in [2], in assay [3], in assay [4], in assay [5] and in assay [7] was inactive. The outcome in assay [8] is “inactive”; with CD40, CD40 (gene 958), “inactive”. The concentration at half-maximal activity (AC50) with CD38, CD38 (gene 952) is 14.7 µM (active).

In the case of `CCOc1nc(C(Cl)(Cl)Cl)ns1`, the outcome in [1], in assay [2], in assay [3], in assay [4], in assay [5] and in assay [6] was inactive. For the same compound, the outcome in [7] was “inactive”; in assay [8], “inactive”; with CD38, CD38 (gene 952), “inactive”; with CD40, CD40 (gene 958), “inactive”.

As to `CC(C)Oc1cccc(NC(=O)c2ccccc2C(F)(F)F)c1`, the AC50 in assay [1] was 16.7 µM (active). Moreover, the result in assay [2], in assay [3], in [4], in assay [5], in [7] and in [8] was inactive. Further, the outcome with CD38, CD38 (gene 952) is “inactive”; with CD40, CD40 (gene 958) it was “inactive”.

For `N#Cc1c(Cl)cccc1Cl`, the result in assay [1], in assay [2], in assay [3], in assay [4], in assay [5] and in assay [6] was inactive. The outcome is “inactive” in [7]; “inactive” in assay [8]; “inactive” with CD38, CD38 (gene 952); “inactive” in the assay with CD40, CD40 (gene 958).

Regarding `CC1(C)CON(Cc2ccccc2Cl)C1=O`, the result in assay [1], in assay [2], in assay [3], in [4], in [5] and in [7] was inactive. In addition, the outcome in [8] was “inactive”; with CD38, CD38 (gene 952), “inactive”; with CD40, CD40 (gene 958), “inactive”.

For the compound `CC(C)N1C(=O)c2ccccc2NS1(=O)=O`, the outcome in [1], in assay [2], in assay [3], in [4], in assay [5] and in assay [6] was inactive. Further, the outcome in [7] was “inactive”; in assay [8], “inactive”; in the assay with CD38, CD38 (gene 952), “inactive”; with CD40, CD40 (gene 958), “inactive”.

As for `CCOc1cc(C(C)(C)C)ccc1C1COC(c2c(F)cccc2F)=N1` (stereo not given), the AC50 was 26.2 µM (active) in assay [1]; 30.5 µM (active) in assay [2]; 33.4 µM (active) in assay [3]; 32.1 µM (active) in assay [4]; 20.9 µM (active) in assay [5]; 36.8 µM (active) in assay [6]. For the same compound, the AC50 in [7] was 30.4 µM (active); in assay [8] it was 31.4 µM (active); with CD38, CD38 (gene 952) it was 18.8 µM (active); with CD40, CD40 (gene 958) it was 15.8 µM (active).

In the case of `CCCCC(C#N)(Cn1cncn1)c1ccc(Cl)cc1` (stereo not given), the outcome in assay [1], in assay [2], in assay [3], in assay [5], in [7] and in assay [8] was inactive. For the same compound, the outcome in the assay with CD38, CD38 (gene 952) is “inactive”; in the assay with CD40, CD40 (gene 958) it was “inactive”. For the same compound, the half-maximal activity concentration (AC50) in assay [4] is 12 µM (active).

As to `CC1(C)C(C=C(Cl)Cl)C1C(=O)OC(C#N)c1cccc(Oc2ccccc2)c1` (stereo not given), the results for the AC50 in assay [1], in assay [4] and in [7] were 3.97 µM (active), 4.89 µM (active) and 0.838 µM (active), respectively. Moreover, the outcome in [2] was “inactive”; in [3], “inactive”; in assay [5], “inactive”; in assay [8], “inactive”; with CD38, CD38 (gene 952), “inactive”; in the assay with CD40, CD40 (gene 958), “inactive”.

With `O=C1C2CC=CCC2C(=O)N1SC(Cl)(Cl)Cl` (stereo not given), the outcome was “inactive” in assay [1]; “inactive” in assay [2]; “inactive” in assay [3]; “inactive” in [4]; “inactive” with CD40, CD40 (gene 958). In addition, the AC50 was 29 µM (active) in [5]; 36.6 µM (active) in [7]; 14.3 µM (active) in assay [8]; 30.5 µM (active) with CD38, CD38 (gene 952).

In the case of `CC1(C)C(C(=O)OC(C#N)c2cccc(Oc3ccccc3)c2)C1(C)C` (stereo not given), the result in [1], in [2], in [3], in [5], in assay [6] and in [8] was inactive. The AC50 in assay [4] is 6.92 µM (active); in [7], 5.68 µM (active); with CD38, CD38 (gene 952), 12.1 µM (active); with CD40, CD40 (gene 958), 14.1 µM (active).

In the case of `CNC(=O)N(C)c1nnc(C(C)(C)C)s1`, the outcome in assay [1], in assay [2], in [3], in assay [4], in assay [5] and in [7] was inactive. For the same compound, the outcome was “inactive” in [8]; “inactive” with CD38, CD38 (gene 952); “inactive” with CD40, CD40 (gene 958).

`CC(C)=CC1C(C(=O)OCc2coc(Cc3ccccc3)c2)C1(C)C` (stereo not given): the outcome in [1], in assay [2], in assay [3], in [4], in assay [5] and in [7] was inactive. For the same compound, the outcome in assay [8] is “inactive”; with CD38, CD38 (gene 952) it was “inactive”; with CD40, CD40 (gene 958), “inactive”.

With `CCNP(=S)(OC)O/C(C)=C/C(=O)OC(C)C` (stereo not given), the outcome in [1], in assay [2], in [3], in [4], in assay [5] and in assay [7] was inactive. Besides, the outcome is “inactive” in [8]; “inactive” with CD38, CD38 (gene 952); “inactive” with CD40, CD40 (gene 958).

For the compound `COCC(=O)N(c1c(C)cccc1C)C(C)C(=O)OC` (stereo not given), the outcome in assay [1], in [2], in assay [3], in assay [4], in assay [5] and in assay [7] was inactive. Moreover, the outcome is “inactive” in assay [8]; “inactive” in the assay with CD38, CD38 (gene 952); “inactive” in the assay with CD40, CD40 (gene 958).

`CCN(CC)c1nc(C)cc(OP(=S)(OC)OC)n1`: the outcome in assay [1], in assay [2], in assay [3], in [4] and in assay [6] was inactive. Moreover, the AC50 in assay [7] is 6.51 µM (active); in [8], 20 µM (active); with CD38, CD38 (gene 952) it was 20 µM (active); with CD40, CD40 (gene 958), 20 µM (active).

Take `CS(=O)(=O)c1ccc(C(=O)C2C(=O)CCCC2=O)c([N+](=O)[O-])c1`: the result in assay [1], in [2], in [3], in assay [4], in assay [5] and in assay [6] was inactive. Moreover, the outcome was “inactive” in assay [7]; “inactive” in [8]; “inactive” in the assay with CD38, CD38 (gene 952); “inactive” with CD40, CD40 (gene 958).

Regarding `OC(c1ccc(Cl)cc1)(c1ccc(Cl)cc1)C(Cl)(Cl)Cl`, the AC50 in assay [5] is 29.5 µM (active).
